KDM5B inhibitor = KDM5B demethylase inhibition; Q9UGL1; KDM5B demethylase, FDH-coupled NADH fluorescence (FDH is formaldehyde dehydrogenase); Potency, µM (top dose mostly 57.7 µM), most hits filed as inhibitors; 2.6% of 220,000 active; AID 1347165; active = well fitted inhibition curve with a large enough effect; also: 0% is about no effect; nearly all actives have a fitted effect of over 70% in size
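Compound dilutions met 200 nM (final) KDM5BΔAP for 10 min at room temperature before substrate addition. The substrate mix held 12.5 µM H3K4me3 with cofactors 25 µM α-ketoglutarate and 50 µM Fe²⁺. NADH signal gain over 30 min defined activity.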
* hit, by the source's call; i = inactive. The full list was thinned out, with hits kept by preference. Potency is read from the fitted curve at half-maximal effect.

SMILES	KDM5B inhibitor
Cc1ccc(NC(=O)C(=O)NCC(c2cccnc2)N2CCN(c3ccccc3F)CC2)cc1F (stereo not given)	i
COc1ccc(-c2cc3nc4c(c(=O)n3[nH]2)CN(C(=O)Cc2ccc(NC(C)=O)cc2)CC4)cc1	14.1µM*
O=C(NCC1CCN(c2cc(-c3ccc(F)cc3)[nH]n2)CC1)c1n[nH]c2c1CCCC2	i
CCCNC(=O)c1cc(-c2cccnc2)nc2ccccc12	i
C=CCN(C)C(=O)[C@@H](C)C1CC[C@@]2(C)Cc3sc(NC(=O)CC(C)(C)C)nc3[C@@H](C)[C@@H]2[C@H]1O (stereo not given in full)	i
COc1cccc(-c2noc(CC3CCN(C(=O)c4ccccc4C)CC3)n2)c1	i
Cc1ccccc1C(=O)NCC(O)c1ccccc1C(F)(F)F (stereo not given)	i
CCSc1nn(CC(=O)Nc2ccc(C(=O)OC)cc2)c(N)c1S(=O)(=O)c1ccc(C)cc1	i
O=Cc1cccc(-c2ccc(C(=O)O)cn2)c1	i
O=C(C1CC=CC1)N1CCC([C@@H]2CNC[C@H]2CO)CC1	i
Cc1cc(=O)oc2cc(OCC(=O)Nc3ccc(C(C)C)cc3)ccc12	i
COc1ccccc1-n1nc(-c2c(C)nc3scc(CC(=O)NCc4ccccc4)n3c2=O)cc1C	25.1µM*
CC(C)(C)c1cc(C(=O)NNc2cccc(Cl)c2)n(Cc2ccccc2)n1	i
CCc1nnc(NC(=O)Cn2ccc3c(Cl)cccc32)s1	i
Cn1cc(C2Nc3ccccc3C(=O)N2c2ccccc2)c(=O)n(C)c1=O (stereo not given)	i
O=C(CCNc1c(-c2ccc(F)cc2)nc2cnccn12)N1CCCCC1	22.4µM*
CN(C)C[C@@H]1CN(c2ncccn2)C[C@H]1NC(=O)Cc1cccc(F)c1	25.1µM*
CC(C)CCNC(=O)c1cc(-c2ccncc2)nc2ccc(S(=O)(=O)N3CCOCC3)cc12	i
CCOc1ccccc1NC(=O)Nc1cccc(-c2ccc(N3CCOCC3)nn2)c1	i
COc1ccc(-c2noc([C@@H]3CCCN3C(=O)c3ccc(F)cc3)n2)cc1OC	i
COCCC(=O)N[C@@H]1CN(Cc2ccccc2)C[C@H]1CN(C)C	i
COC1CCC12CCN(C(=O)c1ccco1)CC2 (stereo not given)	i
O=C(Nc1cccnc1)c1cc(-c2ccccc2F)cc2c1OCCN2Cc1cccnc1	35.5µM*
CCN1CC(CN(C)Cc2nc(-c3ccc(C(F)(F)F)cc3)no2)CC1=O (stereo not given)	i
COc1ccc(C(=O)NCCn2ccn3nc(-c4cc(C)ccc4C)cc3c2=O)cc1F	i
SMILES	KDM5B inhibitor
CN1[C@@H](CCC(=O)N2CCc3ccccc32)CNC(=O)[C@@H]2[C@H]1CCN2Cc1cccs1	i
OC(c1cc2n(n1)CCN(Cc1cc(C3CC3)on1)C2)C1CC1 (stereo not given)	i
O=C(c1ccc(N2CC3CC(C2)[C@H]2CCCC(=O)N2C3)nc1)N1CCC(Cc2ccccc2)CC1 (stereo not given in full)	31.6µM*
Cc1ccccc1C(=O)N1CCC(N2CCCNC2=O)CC1	i
Cc1ccc(NC(=O)c2ccc3nc(Cc4ccccc4)oc3c2)cc1F	i
CCOC(=O)c1ccccc1NC(=O)Cn1ccn2nc(-c3ccc(OCC)cc3)cc2c1=O	i
Cc1ccc(-c2cc3c(=O)n(CCNC(=O)c4cccnc4)ccn3n2)c(C)c1	i
COc1cccc(-c2noc(-c3ccc(-c4ccc(O)cc4)nc3)n2)c1OC	i
COc1ccc(C2Cn3nnc(-c4nc(-c5ccc(F)cc5)no4)c3CO2)cc1 (stereo not given)	i
Cc1cc(C)c(S(=O)(=O)N2CCn3c(nn(CC4CC4)c3=O)C2)cc1C	i
CCCCCCOc1ccc(/C=C/c2nc(-c3ccc(C)cc3)cs2)cc1	i
O=C1OC[C@@H]2CCN(Cc3ccc(C(F)(F)F)cc3)Cc3ccc(F)cc3N12	i
CCC1Oc2ccc(NC(=O)COC)cc2CN(Cc2ccc(Cl)cc2)C1=O (stereo not given)	i
O=C(NCc1cccnc1)C(=O)NCC1OCCN1S(=O)(=O)c1cc(F)ccc1F (stereo not given)	i
O=C(Cn1ccn2nc3c(c2c1=O)CCCC3)Nc1ccc2c(c1)OCO2	i
COc1ccc(-c2cc3c(=O)n(CCNC(=O)c4cc(OC)cc(OC)c4)ccn3n2)cc1	i
COc1ccc(OC)c(-n2nnc(C(=O)NCc3ccco3)c2N)c1	i
Cc1ccc(C(C)NC(=O)Nc2ccc(F)cc2F)cc1 (stereo not given)	i
CCOC(=O)N1CCC(NC(=O)CCCC(=O)O)CC1	i
CN1CCCCC12Cc1ccccc1CN(C(=O)c1ccccc1)C2 (stereo not given)	56.2µM*
O=C(NCc1ccccn1)c1cc(F)cc(F)c1	i
Cc1nc2cccnc2n1-c1cccc(C(=O)NCCN(C)C)c1	i
CN(C)C[C@@H]1CN(C2CCOCC2)C[C@H]1NC(=O)c1n[nH]c2ccccc12	22.4µM*
O=C(CCc1ccccc1)N1CCC(Oc2cnc3c(ccn3-c3cncnc3)c2)CC1	i
Cc1cc(C)nc(Nc2ncc(O)n2-c2ccc(C)c(Cl)c2)n1	i
SMILES	KDM5B inhibitor
CC[C@H]1COCCN1C(=O)c1csc(Cc2ccccc2)n1	i
Cc1ccc(-c2cc(N3CCC(CNC(=O)c4cccc(N(C)C)c4)CC3)n[nH]2)cc1	28.2µM*
COC(=O)c1ccc(NC(=O)CCCC(=O)OCC(=O)c2ccc(Cl)cc2)cc1	i
O=C(NC1CCNCC1)c1cc(C2CC2)nc2c1c(C1CCCN1)nn2-c1ccccc1 (stereo not given)	i
CCOc1cc(/C=C(\C#N)c2nc3ccccc3[nH]2)ccc1OC(C)CC (stereo not given)	i
O=C(Cc1csc(-c2ccco2)n1)Nc1ccnn1Cc1c(Cl)cccc1Cl	i
Cc1ccc(C)c2c(=O)c3ccccc3sc12	i
CC1CN(C(=O)Nc2ccc(C(=O)NCc3cccc(F)c3)cc2)c2ccccc2S1 (stereo not given)	i
COc1ccc(CC(=O)N2CCN(c3cc(-c4ccccc4)[nH]n3)CC2)cc1	i
Cn1c(CCNC(=O)CC2CCOCC2)nc2ccccc21	i
COc1ccc(C2CC(c3ccsc3)=NN2C(=O)CCC(=O)O)cc1OC (stereo not given)	i
COc1ccc(NC(=O)CSc2oc(-c3ccco3)nc2S(=O)(=O)c2ccc(C)cc2)c(OC)c1	i
Cc1cccc(C)c1NC(=O)Cn1ccn2nc3c(c2c1=O)CCCCC3	i
Cc1ccc(S(=O)(=O)N2CCC(CCC(=O)NCc3cccc(C)c3)CC2)cc1	i
O=C(CN1CCN(C(=O)c2cc(-c3ccccc3)n[nH]2)CC1)N1CCCCC1	i
CCOc1ccc(NC(=O)[C@@H]2COCC(=O)N2Cc2ccc(C)cc2)cc1	i
COc1ccc(CNC(=O)c2cccn2-c2nnc(N3CCCCC3)s2)c(OC)c1	i
CCCc1noc(CCC(=O)NC(C)c2ccc(C)o2)n1 (stereo not given)	i
CCOc1ccccc1CN(C)C1CCc2nn(CC3CC3)c(=O)n2CC1 (stereo not given)	i
Cc1cccc(NC(=O)CN2C(=O)NC3(CCCCC3)C2=O)c1C	i
COc1ccccc1C(=O)N1CCCN(c2cc(-c3ccc(Cl)cc3)[nH]n2)CC1	i
CCn1ccc(C(=O)N2CCC3(CC2)C(=O)N(C)c2ccccc23)n1	i
COCCn1cnc2ccc(-c3ccnn3C)nc2c1=O	35.5µM*
COc1ccc(CCC(=O)N2CCN(c3ccc(OC)cc3)CC2)cc1	i
COc1cccc(-c2cccc(COc3cnc4c(ccn4CC(=O)O)c3)c2)c1F	35.5µM*
COCCNC(=O)c1ccc2c(c1)N(C)C(CC(=O)NCc1ccoc1)CO2 (stereo not given)	28.2µM*
O=[S+]([O-])(c1cccs1)N1CCC2(CC1)CC(Cc1ccccc1)=NO2	i
